# Bioassay records from PubChem.
# BoNT F protease = blocks Botulinum neurotoxin F light chain protease. AID 588497. inhibition, % at 10 µM. Multiplex microsphere protease cleavage assay, flow cytometry. hit rate 0.22% among 360,000; in the data active = inhibition above about 35%, passing the limit was not always enough; inconclusive = no clear call, values can overlap the other calls; note: plate controls were buffer without enzyme for full effect and enzyme alone for no effect
# Autofluor counter = counter-screen for toxin protease inhibitors: compound fluorescence; compound autofluorescence counterscreen, microsphere flow cytometry; active compounds read high; fluorescence intensity (concentration not given with the values); hit rate 3.1% among 360,000; AID 624483; in the data active = fluorescence intensity above about 16000; inconclusive = no clear call, values can overlap the other calls
# Anthrax LF inh2 = anthrax lethal factor protease inhibition; P15917; multiplex microsphere protease cleavage assay, LF; inhibition, % at 10 µM; hit rate 0.12% among 360,000; AID 588501; note: plate controls were buffer without enzyme for full effect and enzyme alone for no effect
# Target sequence (P15917 whole entry, looked up): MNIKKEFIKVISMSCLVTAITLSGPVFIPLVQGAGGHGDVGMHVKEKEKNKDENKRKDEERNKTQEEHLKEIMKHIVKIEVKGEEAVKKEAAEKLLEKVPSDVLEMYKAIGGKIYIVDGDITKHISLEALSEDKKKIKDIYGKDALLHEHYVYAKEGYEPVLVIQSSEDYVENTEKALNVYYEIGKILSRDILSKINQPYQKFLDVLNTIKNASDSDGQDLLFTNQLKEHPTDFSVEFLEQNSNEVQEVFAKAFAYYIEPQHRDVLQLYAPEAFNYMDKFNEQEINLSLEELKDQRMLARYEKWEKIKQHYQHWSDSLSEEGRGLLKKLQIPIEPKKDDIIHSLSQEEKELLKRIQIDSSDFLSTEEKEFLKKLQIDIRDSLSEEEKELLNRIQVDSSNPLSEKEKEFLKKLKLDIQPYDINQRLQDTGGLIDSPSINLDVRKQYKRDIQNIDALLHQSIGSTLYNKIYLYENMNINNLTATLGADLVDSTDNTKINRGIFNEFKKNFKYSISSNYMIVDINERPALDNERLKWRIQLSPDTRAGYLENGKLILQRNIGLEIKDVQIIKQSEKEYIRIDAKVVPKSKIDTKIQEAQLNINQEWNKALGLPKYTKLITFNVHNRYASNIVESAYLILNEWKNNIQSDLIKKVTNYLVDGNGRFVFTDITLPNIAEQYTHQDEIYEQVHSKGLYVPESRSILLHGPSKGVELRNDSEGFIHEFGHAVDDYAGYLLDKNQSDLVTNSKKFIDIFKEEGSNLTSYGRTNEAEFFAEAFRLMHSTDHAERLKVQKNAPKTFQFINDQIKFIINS
# BoNT-A LC inh2 = inhibitors of Botulinum neurotoxin A light chain protease | multiplex microsphere protease substrate cleavage, flow cytometry | hit rate 0.17% among 360,000 | AID 588499 | inhibition, % at 10 µM; note: plate controls were buffer without enzyme for full effect and enzyme alone for no effect
# * = called active by the depositor; ? = inconclusive. Hits are enriched below; roughly 3.5% of the tested compounds scored in any of these assays. Cut-off read from the data, not from the text of the source, unless noted: active = inhibition above about 30%; inconclusive = no clear call, values can overlap the other calls; inactive = below that.
SMILES,BoNT F protease,Autofluor counter,Anthrax LF inh2,BoNT-A LC inh2
O=C(COc1ccc(Br)cc1)NCCCN1CCCC1=O,-9,4020,-7,0
CCOc1cc(NC(=O)CC(C)C)c(OCC)cc1NC(=O)CCn1nnc2ccccc21,-5,21013*,-2,-2
C[C@H]1CN([C@@H](C)CO)C(=O)CCCn2nncc2CO[C@@H]1CN(C)Cc1cccc(C(=O)O)c1,7,5733,-3,0
Cc1cccc2sc(NC(=O)CSCc3ccccc3)nc12,1,23019*,-1,?
CCOC(=O)c1[nH]c(C)c(C(=O)NCCCOC(C)C)c1C,-5,21373*,-1,-4
O=C(Cn1ncn2c(cc3sccc32)c1=O)NC1CCCC1,4,5969,0,0
Cc1cccc(Nc2nc(NC(C)C)nc(Oc3ccc(=O)n(C)n3)n2)c1,-4,23566*,-2,-2
CCCCCCOC(=O)C(C#N)c1nc2ccccc2nc1N1CCOCC1 (stereo not drawn),1,19713*,-5,2
COc1ccc(CNC(=O)Cn2nc(C(F)(F)F)c3c2CCC3)cc1,-5,8974,-17,0
O=C1N(Cc2ccc(F)cc2Cl)c2ccccc2C12OCCCO2,-1,19128*,0,2
CCOC(=O)N1CCN(C(=O)C2CCN(C(=O)c3ccc(C(C)(C)C)cc3)CC2)CC1,-14,3866,-8,-1
COc1ccc(CCN2CC(C(=O)NCC(=O)Nc3ccc(F)c(F)c3)CC2=O)cc1OC (stereo not drawn),11,?,-2,4
O=C(CC1NCCNC1=O)Nc1ccc2c(c1)OCO2 (stereo not drawn),-8,22917*,-5,-2
CCOC(=O)C1(C)CCCN(C(=O)C(c2ccccc2)c2ccccc2)C1 (stereo not drawn),-5,3483,-2,0
CN1C(=O)C(c2ccccc2[N+](=O)[O-])C(=O)c2ccccc21 (stereo not drawn),-16,3787,-3,0
CS(=O)(=O)c1ccc(C(=O)NC2CCOC2=O)cc1 (stereo not drawn),-6,21657*,-5,?
Clc1ccccc1N1CCN(Cc2ccc3c(c2)OCO3)CC1,32,3384,13,2
COc1ccccc1CNC(=O)c1cccs1,-2,23731*,2,-2
CCN1CCN(c2cc(C)c3cc(NC(=S)N4CCCC(C)C4)ccc3n2)CC1 (stereo not drawn),-12,6123,-8,1
N#Cc1c(N)[nH]c(=S)c(C#N)c1-c1ccccc1,3,20825*,0,1
Nn1c(=O)c2ccccc2n2c(SCc3ccccc3)nnc12,-1,3009,1,0
CCCCn1c(N)c(N(CCOC)C(=O)c2ccco2)c(=O)[nH]c1=O,5,5682,0,2
CCOC(=O)c1ncn2c1C(=O)OC2(C)C,2,19113*,1,?
CC(C)N1C(=O)S/C(=C/c2cccnc2)C1=O,2,22160*,-3,?
NC(=O)CSc1nnc(COc2ccccc2)n1N,6,?,-4,2
SMILES,BoNT F protease,Autofluor counter,Anthrax LF inh2,BoNT-A LC inh2
Cc1ccc(CN2C(=O)CCC2C(=O)NCc2cccnc2)cc1 (stereo not drawn),2,21210*,-6,4
CSc1ccccc1NC(=S)Nc1ccccc1C(F)(F)F,1,19907*,-1,0
O=C(NCC(=O)N1CCN(Cc2ccccc2)CC1)c1ccc(Br)o1,2,5406,-3,0
O=S1(=O)c2c(F)cccc2O[C@@H](COCc2ccccc2)CN1CCc1ccc(F)cc1,0,3801,-3,0
O=C(NCCCN1CCOCC1)c1cccs1,5,19558*,-5,?
CC(C)C[C@H]1CN(CCCC[C@H]2CNC(=O)C(=O)N2Cc2ccccc2)C(=O)C(=O)N1CCC1CCCCC1,3,5741,-4,0
C=CCn1c(C)cc(C(=O)CSc2nc3ccccc3[nH]2)c1C,1,23335*,-3,?
CC(NS(=O)(=O)c1ccc2[nH]c(=O)[nH]c2c1)c1ccc(F)cc1 (stereo not drawn),-6,3876,0,0
Cc1ccccc1NC(=O)NC1(C(=O)NCC2CCCO2)CCCCC1 (stereo not drawn),9,3707,-12,-2
CCn1cc([N+](=O)[O-])c(C(=O)Nc2ccn(Cc3ccccc3F)n2)n1,-1,23949*,-1,-1
Nc1c(N(Cc2ccco2)C(=O)COc2ccccc2F)c(=O)[nH]c(=O)n1Cc1ccccc1,1,6701,-3,0
COc1ccc(CN2CCOCC2)cc1Br,-1,23516*,0,?
CCOc1cc(NC(=S)NCCCN2CCOCC2)c(OCC)cc1NC(=O)C(C)C,-7,2166,0,-1
COc1ccc(C(=O)NCc2ccccc2OC)cc1,2,21799*,-4,6
Cc1ccc(S(=O)(=O)N2CCCN(S(=O)(=O)c3ccc4c(c3)OCCO4)CC2)cc1,-15,26607*,-7,-11
O=C(CNS(=O)(=O)c1ccccc1)OCC(=O)c1ccc(Br)cc1,-8,4045,-3,-5
Cc1cc(Br)cnc1NC(=S)Nc1ccc(F)cc1F,-5,4840,-5,-1
C=CCN(C(=O)CNC(=O)c1ccco1)C(C(=O)NC1CCCC1)c1ccc(OC)cc1 (stereo not drawn),-3,5690,1,-1
O=C(CCC(=O)OCC(=O)c1ccc(Br)cc1)Nc1ccc(Br)c2cccnc12,3,18928*,-8,3
O=C(NC1CCN(C(=S)Nc2ccccc2)CC1)C1CCCCC1,24,3819,8,2
Cc1ccc(NC(=O)C2CC(=O)N(c3ccccc3Cl)C2)cc1S(=O)(=O)N1CCOCC1 (stereo not drawn),12,3107,-8,0
COCCCNC(=O)c1c(NC(=O)c2ccccc2Cl)n(Cc2ccccc2)c2nc3ccccc3nc12,10,18554*,12,?
CCn1c(SCC(=O)OC)nnc1-c1ccncc1,-13,4772,-2,-1
CCCCN(CC)Cc1ccc(CNC(=O)Nc2ccc(OCC)cc2)o1,1,20423*,-1,1
C/C(=C\c1ccccc1)C(=O)n1nnc2ccccc21,-9,17498*,-7,-6
SMILES,BoNT F protease,Autofluor counter,Anthrax LF inh2,BoNT-A LC inh2
O=C1CCCN1CCCNc1nc2c(S(=O)(=O)c3ccc(Br)cc3)nnn2c2ccccc12,2,6276,-2,-1
COc1ccc(-n2c(C)nnc2SCC(=O)Nc2ccccc2F)cc1,-33,3943,1,1
S=c1[nH]nc(Cc2ccccc2)n1-c1ccccc1,1,19172*,1,?
CCn1c(SCc2cccc(C)c2)nnc1-c1ccccc1,-2,23697*,-1,?
CCc1ccc2[nH]c(=O)c(CN(Cc3ccco3)S(=O)(=O)c3ccc4c(c3)OCCO4)cc2c1,0,11443,-2,-1
CC(NC(=O)CCC(=O)N1CCCCCC1)c1ccccc1 (stereo not drawn),36*,4180,-2,1
CC(=O)c1ccc(NC(=O)CSc2nnc(NC(=O)CN3CCOCC3)s2)cc1,-4,5339,-3,0
CC1(O)c2ccccc2C(=O)N1Cc1ccccc1 (stereo not drawn),-2,17655*,1,-2
CCOC(=O)Cn1c(CN(Cc2ccccc2)Cc2ccccc2)nc2c1c(=O)n(C)c(=O)n2C,4,20766*,-9,3
